The experiment deals with Kr (Drosophila melanogaster, UniProt P07247 220-332). As to the kind of experiment: FP; 20 mM Tris-acetate pH 7.0, 50 "nM" NaCl as printed (probably mM), 0.01% Tween 20, 0.1 mM DTT; conventional titration. The conditions noted are these: tags: N-GST (pGEX-6P-1, kept); dsDNA, one strand shown.
Kr, sequence (P07247 220-332): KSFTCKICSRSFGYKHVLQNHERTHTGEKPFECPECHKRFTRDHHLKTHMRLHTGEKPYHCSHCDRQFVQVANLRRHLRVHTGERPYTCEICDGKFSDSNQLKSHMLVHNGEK
Regarding TTGAGGGACTA, the binding signal was 3.27 Kd / Kd of best base at the position.
TTGAGGGATTT: the binding signal is 1.61 Kd / Kd of best base at the position.
The same measure, in the same setting: to TAGAGGGATTA belongs 1.67 Kd / Kd of best base at the position; to TTGAGGGATTC, 2.58 Kd / Kd of best base at the position.
TTGGGGGATTA: the binding signal was 16.7 Kd / Kd of best base at the position.
Still for that read-out and setting: to TCGAGGGATTA belongs 1.5 Kd / Kd of best base at the position; to ATGAGGGATTA, 1.06 Kd / Kd of best base at the position; to TTAAGGGATTA, 1.14 Kd / Kd of best base at the position.
On the same count and under the same terms, in the case of TTGAGGGATAA it was 1.82 Kd / Kd of best base at the position; in that of TTGAGGGATCA, 4.06 Kd / Kd of best base at the position; in that of TGGAGGGATTA, 1.3 Kd / Kd of best base at the position.
Regarding TTGAGGGGTTA, the binding signal is 1.22 Kd / Kd of best base at the position.
For TTGCGGGATTA, the binding signal was 12.2 Kd / Kd of best base at the position.
The same measure, in the same setting: in the case of TTGAGGGATTG it was 1.33 Kd / Kd of best base at the position; in that of TTGAGCGATTA, 27.9 Kd / Kd of best base at the position.
The same measure, in the same setting: in the case of TTGAGAGATTA it was 15.7 Kd / Kd of best base at the position; in that of TTGACGGATTA, 2.29 Kd / Kd of best base at the position; in that of GTGAGGGATTA, 1.3 Kd / Kd of best base at the position.
For TTGAGGGATGA, the binding signal was 1.78 Kd / Kd of best base at the position.
Take TTGAGGGTTTA: the binding signal is 9.26 Kd / Kd of best base at the position.
Regarding TTTAGGGATTA, the binding signal is 4.08 Kd / Kd of best base at the position.
As to TTGATGGATTA, the binding signal was 4.9 Kd / Kd of best base at the position.
Same read-out and setting: in the case of TTGAGGAATTA it was 2.59 Kd / Kd of best base at the position.
Sequence TTGAGGGATTA gave a Kd of about 0.2 nM.
Take TTGAGGGAGTA: the binding signal is 2.01 Kd / Kd of best base at the position.
The same measure, in the same setting: to TTCAGGGATTA belongs 4.61 Kd / Kd of best base at the position; to TTGAGTGATTA, 37.9 Kd / Kd of best base at the position; to TTGAGGGAATA, 4.25 Kd / Kd of best base at the position.
Same read-out and setting: to TTGTGGGATTA belongs 3.61 Kd / Kd of best base at the position.
The same measure, in the same setting: to TTGAGGTATTA belongs 13.8 Kd / Kd of best base at the position; to TTGAGGCATTA, 267 Kd / Kd of best base at the position.
Consider TTGAAGGATTA, for which the binding signal is 1.22 Kd / Kd of best base at the position.
Turning to CTGAGGGATTA, the binding signal was 1.7 Kd / Kd of best base at the position.
For the sequence TTGAGGGCTTA, the binding signal was 2.19 Kd / Kd of best base at the position.

For the origin of these results see article PMC5913336, “True equilibrium measurement of transcription factor-DNA binding affinities using automated polarization microscopy”.
